Experimental data reported in PubChem BioAssay AID1445 (SRMLSC, 2008).
The whole screen tested about 220,000 compounds, of which about 910 (0.41%) were called active. What follows is part of a selection rich in actives, with near analogues and random picks from the rest. Measured potencies and affinities stand elsewhere. Unmarked numbers belong to inactive results.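 How the source made its calls: active means primary inhibition above the hit cutoff, then over 50% inhibition at one or more dose response concentrations (cut at about 23% in these data, passing the limit was not always enough); inconclusive means conflicting primary data, or primary hits not chosen for dose response; inactive means low primary inhibition, or under 50% at every dose.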

molecular target: Aminopeptidase N (Plasmodium falciparum (isolate 3D7)) (UniProt O96935); assay: P. falciparum M1AAP inhibitors, biochemical, fluorogenic H-Leu-NHMec substrate, 1536-well (AID 1445); conditions: recombinant M1AAP, H-Leu-NHMec fluorogenic kinetic assay; at 30 µM, hits give high values unless noted;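 further: plate controls were DMSO full reaction for no effect and no enzyme background for full effect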
Sequence (O96935 whole entry, looked up): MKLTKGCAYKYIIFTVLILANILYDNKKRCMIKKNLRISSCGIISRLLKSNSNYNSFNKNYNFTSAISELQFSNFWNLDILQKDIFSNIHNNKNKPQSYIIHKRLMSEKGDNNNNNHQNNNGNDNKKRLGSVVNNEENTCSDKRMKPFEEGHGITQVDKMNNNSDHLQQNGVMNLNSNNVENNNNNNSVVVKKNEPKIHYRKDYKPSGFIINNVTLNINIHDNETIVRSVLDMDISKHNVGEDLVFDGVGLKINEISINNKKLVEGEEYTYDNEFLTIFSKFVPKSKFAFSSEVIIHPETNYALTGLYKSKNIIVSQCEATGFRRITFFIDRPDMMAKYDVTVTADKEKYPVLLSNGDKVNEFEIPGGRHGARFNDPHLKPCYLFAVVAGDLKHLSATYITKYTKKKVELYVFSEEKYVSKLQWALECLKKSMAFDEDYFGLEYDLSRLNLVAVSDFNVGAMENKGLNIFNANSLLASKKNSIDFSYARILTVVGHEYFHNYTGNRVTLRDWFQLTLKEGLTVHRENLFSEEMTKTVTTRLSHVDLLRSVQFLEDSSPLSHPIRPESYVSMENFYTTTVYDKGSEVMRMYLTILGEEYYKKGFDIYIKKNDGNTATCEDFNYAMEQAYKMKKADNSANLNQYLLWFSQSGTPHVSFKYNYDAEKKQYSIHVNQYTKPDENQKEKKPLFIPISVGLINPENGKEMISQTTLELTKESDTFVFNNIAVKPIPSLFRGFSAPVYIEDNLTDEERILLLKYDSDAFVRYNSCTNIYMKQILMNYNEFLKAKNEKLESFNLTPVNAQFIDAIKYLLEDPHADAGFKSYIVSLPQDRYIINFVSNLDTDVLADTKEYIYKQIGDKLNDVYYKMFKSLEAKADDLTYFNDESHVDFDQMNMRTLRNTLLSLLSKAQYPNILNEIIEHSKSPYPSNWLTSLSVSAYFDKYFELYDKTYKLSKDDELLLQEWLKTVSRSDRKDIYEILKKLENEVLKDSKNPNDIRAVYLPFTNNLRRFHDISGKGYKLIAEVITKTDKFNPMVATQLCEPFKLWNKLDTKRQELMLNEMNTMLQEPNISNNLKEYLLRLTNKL

Compound	inhibition
O=C(N/N=C/c1cccc([N+](=O)[O-])c1)C1COc2ccccc2O1 (stereo not drawn)	-7.31%
CC(=O)c1cc(CN2C(=O)CCC2=O)cs1	-1.15%
CC(C)C[C@H](NC(=O)c1nc[nH]c1C(=O)NC1CCN(C(=O)OC(C)(C)C)CC1)C(=O)OCc1ccccc1	-9.66%
C=CCSc1nnc(NC(=O)c2ccc(Cl)nc2)s1	2.22%
CN1CCN(CC(=O)NC2CCCCC2)CC1	-3.84%
COc1ccc2c(c1)C(=O)N(c1ccccc1OC)C(=O)C2(C)C	11.7%
CCN(CC)S(=O)(=O)c1ccc(-c2nnc(SCC(=O)N3CCOCC3)o2)cc1	-1.63%
COc1ccc(C(=O)N/N=C/c2c(CO)cnc(C)c2O)cc1	14.8%
NC(=O)Cn1nc(C(F)(F)F)c2c1CCCC2	10.1%
CCN1CCCC1CNC(=O)C(=O)Nc1ccccc1 (stereo not drawn)	4.81%
O=C(NC1CCCCC1)NC1CC2CCC(C1)N2C(=S)NCc1ccco1 (stereo not drawn)	19.9%
CCN(CC)c1cc(C)c2cc(NC(=O)c3ccc(Br)o3)ccc2n1	8.17%
CCc1nc(NCc2ccco2)c2oc3ccccc3c2n1	2.95%
O=C1C2=C(c3ccccc31)[N+](=O)[C@@H]1CCCC[C@@H]1N2[O-]	8.78%
COc1cc(/C=C2\SC(=S)N(N3CCOCC3)C2=O)ccc1O	-11.3%
O=CN1N=C(c2ccccc2)CC1c1ccccc1[N+](=O)[O-] (stereo not drawn)	0.38%
CCOC(=O)C1=C2NC(=O)c3ccccc3N2C(=O)C1	7.37%
CCc1nnc(NS(=O)(=O)c2ccc(NC(=O)/C=C/c3ccc(F)cc3)cc2)s1	3.37%
COc1ccc(C(=O)NCCCN2CCOCC2)cc1S(=O)(=O)N1CCCc2ccccc21	-1.32%
Cc1ccc(C(C(=O)NC2CCCCC2)N(C(=O)c2csnn2)C2CC2)o1 (stereo not drawn)	9.01%
COc1cc(/C=C/C(=O)O)cc(S(=O)(=O)Nc2ccccc2Cl)c1OC	5.83%
O=C(C1=C(O)C(=O)N(CCc2ccccc2)C1c1cccnc1)c1ccco1 (stereo not drawn)	9.09%
COc1cccc(N2CCN(CC(=O)Nc3nnc(-c4ccccc4)s3)CC2)c1	-5.75%
Cc1sc(NC(=O)CSc2nnc(-c3ccccc3)o2)c(C#N)c1C	25% (active)

Compound	inhibition
O=C(CN1CCN(c2ccccc2)CC1)Nc1nnc(-c2ccccc2)s1	-5.83%
O=C(Nc1ccc2ncccc2c1)c1ccccc1Cl	16.8%
CC1=C(C(=O)Nc2ccccn2)C(c2cn(C)nc2C)C2=C(CCCC2=O)N1 (stereo not drawn)	9.42%
CCOc1ccccc1N(CC(=O)Nc1ccccc1C(=O)NCc1ccco1)S(C)(=O)=O	21%
CCc1c(C)[nH]n(-c2nc(-c3ccccc3)cs2)c1=O	-3.51%
COc1ccc(NS(=O)(=O)c2cccs2)c(OC)c1	5.44%
COc1ccc(C(=O)CC(=O)c2ccccc2O)cc1OC	2.33%
Cc1ccc(-n2c(P(C)(=O)O)nc3ccccc32)cc1	-0.56%
COc1ccc(C2c3c(noc3C)CC(C)(O)C2C(C)=O)cc1 (stereo not drawn)	0.23%
O=S(=O)(Nc1ncnc2sc3c(c12)CCC3)c1ccc(Cl)s1	20%
CCCCN(CC)S(=O)(=O)c1ccc2c(c1)CCCN2C(C)=O	-2.36%
CC1CCN(S(=O)(=O)c2ccc(NC(=O)CCN3C(=O)c4ccccc4C3=O)cc2)CC1	4.02%
CCN1C(=S)SC(=O)C1=C1C=C(C)OC(C)=C1	0.47%
CN(C(=O)c1cnc2n(c1=O)CCS2)C1CCCCC1	7.72%
CCOc1ccc(NC(=O)C/C(N)=N/O)cc1	-8.44%
COc1ccc2[nH]c(=O)c(CN(C3CCCCC3)C(c3nnnn3Cc3ccco3)C(C)C)cc2c1 (stereo not drawn)	23.7% (active)
O=C(NCc1ccccc1)c1nc2ccccc2s1	1.19%
O=C(c1ccco1)N1CCN(Cc2cccnc2)CC1	3.43%
NS(=O)(=O)c1ccc(CCNC(=O)c2ccc(S(=O)(=O)N3CCCCC3)cc2)cc1	15.2%
O=C(NCc1ccc2c(c1)OCO2)C1CCCN(S(=O)(=O)c2cccs2)C1 (stereo not drawn)	24.9% (active)
Cc1cc(SCC(=O)N/N=C/c2ccc(O)cc2O)c(C)cc1Br	24% (active)
C=CCn1c(N)cc(=O)nc1SC(C)C(=O)Nc1cccc2ccccc12 (stereo not drawn)	14%
COc1ccc(NC(C)=O)cc1S(=O)(=O)N1CCN(C/C=C/c2ccccc2)CC1	2.09%
Oc1ccc(Cl)cc1C=Nc1ccccc1Br	1.39%

Compound	inhibition
O=C(O)c1ccc(-c2nc(-c3ccccc3)c(-c3ccccc3)[nH]2)cc1	23.1%
COc1cc(/C=C/C(=O)O)cc(S(=O)(=O)Nc2cccc(SC)c2)c1OC	9.82%
O=C(CCN1CCOCC1)NNC(=O)/C(=C/c1ccccc1)NC(=O)c1ccccc1	5.04%
COc1cc(/C=C2\SC(=O)N(Cc3ccc(Cl)cc3)C2=O)cc([N+](=O)[O-])c1O	29.4%
S=C(Nc1ccc(Br)cc1)N1CCn2cccc2C1c1cccnc1 (stereo not drawn)	10.1%
COC(=O)C1=C(C)N(C)C(=S)NC1c1ccc(OC)cc1OC (stereo not drawn)	3.74%
Cc1oc(C(=O)O)cc1COc1ccc2c3c(c(=O)oc2c1)CCC3	5.26%
O=C1NC(=S)N/C1=C\c1ccccc1OCc1ccc(C(=O)O)cc1	14.7%
FC(F)(F)c1cc(-c2cccs2)nc2ncnn12	14.3%
O=c1oc2cc(O)ccc2c2c1CCCC2	10.5%
COc1cc(/C=C(/C#N)c2ccc(F)cc2)ccc1OCc1ccc(C(=O)O)o1	27.4% (active)
COc1ccccc1N1CCN(c2ncnc3nc[nH]c23)CC1	3.64%
C=CCOC(=O)c1cc(-c2ccc(/C=C3\C(=O)NC(=O)C(C#N)=C3C)o2)ccc1Cl	46.9% (active)
CC12CCC(=O)N1c1ccccc1C(=O)N2c1ccccc1 (stereo not drawn)	5.47%
CCc1cc2c(=O)c(-c3nc4ccccc4n3C)c(COCC(=O)O)oc2cc1O	6.97%
O=C(NCc1ccccc1F)C1CCN(C(=O)c2sccc2-n2cccc2)CC1	3.14%
CCN(CC)S(=O)(=O)c1ccc(N/N=C/c2ccccc2OCC(=O)O)c([N+](=O)[O-])c1	11.3%
CCOC(=O)c1ccc(C(=O)OCC)nc1	-0.25%
O=C1NC(=S)N/C1=C/c1cccc([N+](=O)[O-])c1	1.79%
COc1ccc2cc(CN(C(=O)Nc3ccccc3)C3CCCC3)c(=O)[nH]c2c1	10.9%
O=C(Nc1nc2nc(-c3ccccc3)cc(=O)n2[nH]1)c1ccccc1	-0.35%
CCCc1nnc(NC(=O)CN2CCN(C)CC2)s1	5.59%
C=CCOC(=O)C1=C[C@@H](c2coc3ccccc3c2=O)C[C@@H](OCc2ccc(CO)cc2)O1	6.22%
CC(=O)c1cccc(NC(=O)C2CC(=O)N(c3cccc(C)c3C)C2)c1 (stereo not drawn)	-2.91%

Compound	inhibition
NC(=O)N/N=C/c1ccccc1OC(=O)c1ccccc1Br	0.59%
COCc1[nH]nc2c1C(c1ccsc1)C(C#N)=C(N)O2 (stereo not drawn)	1.23%
CC(C)CNC(=O)C(=O)NN=C1CCCCCC1	2.51%
Cc1cccc(NC(=S)NCCc2ccc3c(c2)OCCO3)c1C	0.53%
COc1cc(C(=S)N2CCCC2)ccc1OS(=O)(=O)c1ccc(NC(C)=O)cc1	-0.31%
CCOC(=O)C1(CC2CCCCO2)CCN(C(=O)Nc2ccccc2CC)CC1 (stereo not drawn)	1.45%
O=C(CSc1nnnn1-c1cccc2ccccc12)NC(C(=O)O)(c1ccccc1)c1ccccc1	23.1%
O=C(NCCCc1ccccc1)C1CC(=O)N(c2ccc3c(c2)OCCO3)C1 (stereo not drawn)	2.32%
CN(C)c1ccc(NC(=O)CSc2nc(N)c(C(=O)Nc3ccc(N(C)C)cc3)s2)cc1	-0.46%
COCCN(CCOC)Cc1c(O)ccc2c3c(c(=O)oc12)CCC3	4.7%
COc1cc(C(=O)OCC(=O)NCc2ccco2)cc(OC)c1OC	7.63%
CCN1CCN(C(=O)CSCc2nc(-c3ccc(OC)c(OC)c3)oc2C)CC1	1.5%
COc1ccc(C2C(C(=O)OCC(=O)N3CCCCC3)CCC(=O)N2c2ccc(OC)cc2)cc1 (stereo not drawn)	0.13%
CCCc1cc(=O)oc2cc(C)c(CN3CCCC3)c(O)c12	13.2%
Cc1cc(C(=O)COC(=O)c2nccnc2N)c(C)n1C	6.62%
Cc1ccc2[nH]c(=O)c(CNC(C)C)cc2c1	11.4%
Cc1cc(C)n(CC(=O)N/N=C/c2cc([N+](=O)[O-])ccc2O)n1	31.6%
CN(C)c1ccc(NC(=O)Cn2c(=O)n(Cc3ccccc3)c(=O)c3ccccc32)cc1	10.9%
CC(=O)Nc1ccc(NC(C)=O)s1	2.97%
CSc1cc(-c2ccc(Cl)cc2)[nH]c(=O)c1C#N	0.84%
COc1cccc(OC)c1C(=O)Nn1c(C2CCC2)nc2ccccc2c1=O	1.68%
